Pf growth 96h: Primary qHTS for delayed death inhibitors of the malarial parasite plastid, 96 hour incubation. Potency, µM (top dose mostly 28.7 µM), for inactives: top-dose activity change, negative = inhibition, usual class: inhibitors. hit rate 6.9% among 320,000. AID 504834, 2011. P. falciparum luciferase reporter growth, 96 h
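P. falciparum expressing integrated firefly luciferase grown in erythrocytes (2% hematocrit, 0.05% parasitemia final) with compounds for 96 hours at 37 C, 5% CO2. Growth inhibition read as loss of luminescence after adding luciferase detection reagent.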
AmpC inh no detg: qHTS Inhibitors of AmpC Beta-Lactamase (assay without detergent); AID 485341, 2010; Potency, µM (titrated, usually from 57.1 µM), without a hit: top-dose activity change, negative = inhibition, hits mostly inhibitors; hit rate 0.52% among 330,000; P00811; AmpC nitrocefin hydrolysis, absorbance 480 nm, 0.0001% Triton;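 further: plate controls were no compound for no effect and no enzyme for full effect; nearly all actives have a fitted effect of over 20% in size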
Target sequence (P00811 whole entry, looked up): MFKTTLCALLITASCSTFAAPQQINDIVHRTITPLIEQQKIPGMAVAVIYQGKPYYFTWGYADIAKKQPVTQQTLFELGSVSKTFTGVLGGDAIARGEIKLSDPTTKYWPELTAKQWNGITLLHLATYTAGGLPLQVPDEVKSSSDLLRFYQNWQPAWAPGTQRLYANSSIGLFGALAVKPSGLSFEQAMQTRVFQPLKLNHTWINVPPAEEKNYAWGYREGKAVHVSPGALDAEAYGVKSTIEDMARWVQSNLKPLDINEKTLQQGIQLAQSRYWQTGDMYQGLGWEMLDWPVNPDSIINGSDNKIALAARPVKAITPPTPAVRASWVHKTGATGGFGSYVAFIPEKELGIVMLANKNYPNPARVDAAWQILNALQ
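AmpC (5.3 nM in the dispensed reagent) in 20 mM phosphate pH 7.0 with 0.01% (detergent screen) or 0.0001% Triton X-100 was preincubated with compounds for 15 min at room temperature. Nitrocefin was then added from an 800 uM solution, and hydrolysis was followed at 480 nm.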
AMA1-RON2 inh: qHTS for Inhibitors of AMA1-RON; Towards Development of Antimalarial Drug Lead: Primary Screen | AlphaScreen AMA1-biotinylated RON2 peptide binding | Potency, µM (highest dose often 58.2 µM), without a hit: top-dose activity change, negative = inhibition, usual class: inhibitors | hit rate 0.2% among 360,000;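 further: 0% = vehicle wells and -100% = peptide control; nearly all actives have a fitted effect of over 45% in size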
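AMA1 (3D7) with his tag at 25 nM final met compounds first, then biotinylated RON2 peptide at 25 nM; detection used donor plus acceptor beads, 10 µg/mL apiece, read by AlphaScreen after 30 min at room temperature.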
Pf growth 48h: Primary qHTS for delayed death inhibitors of the malarial parasite plastid, 48 hour incubation; P. falciparum luciferase growth in erythrocytes, 48 h; Potency, µM (doses to about 28.7 µM), for the others: top-dose activity change, negative = inhibition, usual class: inhibitors; hit rate 5.9% among 310,000
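Firefly luciferase activity from engineered P. falciparum reports growth; inhibitors lower the luminescent signal. Cultures contained 2% hematocrit erythrocytes at 0.1% final parasitemia.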
AmpC detergent: qHTS Inhibitors of AmpC Beta-Lactamase (assay with detergent); P00811; AID 485294, 2010; AmpC hydrolysis of nitrocefin, absorbance 480 nm, 0.01% Triton; Potency, µM (doses to about 114 µM), for the others: top-dose activity change, negative = inhibition, actives largely listed as inhibitors; hit rate 0.041% among 370,000;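 further: 0% = no-compound wells and -100% = no-enzyme wells; nearly all actives have a fitted effect of over 25% in size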
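AmpC (5.3 nM in the dispensed reagent) in 20 mM phosphate pH 7.0 with 0.01% (detergent screen) or 0.0001% Triton X-100 was preincubated with compounds for 15 min at room temperature. Nitrocefin was then added from an 800 uM solution, and hydrolysis was followed at 480 nm.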
HCV inhibitor: qHTS Assay for Inhibitors of Hepatitis C Virus (HCV); Huh7.5.1 HCVcc-Cre infection, luciferase reporter, 44 h; AID 651820, 2012; Potency, µM (series often up to 41.8 µM), for inactives: at the top dose activity change, negative = inhibition, usual class: inhibitors; hit rate 3.4% among 340,000
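After 44 h co-culture of compound, cells and HCVcc-Cre (~0.5 moi), substrate is added for 15 min at room temperature and luciferase measured over 15 sec. Cells were seeded at 1,000/well and pre-cultured 4 h.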
* = called active by the depositor; ? = inconclusive; · = no result given. Shown are actives, neighbours in structure and some others; about 11% of the full set was active somewhere. The call rests on the fitted dose curve; in most records, active means well fitted curve in the direction sought with a large enough effect; inconclusive means small, poorly fitted or top-dose-only effect, or another doubt; inactive means no such curve, though single readings can be large; an effect the other way counts as inactive or inconclusive. Unless noted, on the % scale 0 is the no-effect control and ±100 the full control effect; potency means the concentration at half of the fitted maximal effect.

SMILES | Pf growth 96h | AmpC inh no detg | AMA1-RON2 inh | Pf growth 48h | AmpC detergent | HCV inhibitor
O=C(Cc1c(F)cccc1Cl)Nc1nccs1 | 15µM* | -18% | -8% | 6% | -14% | 11%
C/C(=N/NC(=O)CNC(=O)c1ccc2c(c1)OCO2)c1ccc2c(c1)CCCC2 | 3.3µM* | -18% | -23% | 1% | -5% | ?
COc1cc(OC)c(OC)cc1CN1CCN(Cc2cccc(F)c2)CC1 | ? | -8% | 0% | ? | ? | -9%
Cc1ccc(C)c(-n2nnc(C(=O)Nc3ccc(Br)cc3)c2C)c1 | · | · | · | · | -8% | ·
CCCCCn1cc2c(c1-c1ccc(Cl)cc1)c(=O)n(C)c(=O)n2C | · | · | · | · | 23% | ·
COc1ccc(-n2c(SCC(=O)Nc3ncc(Cl)cc3Cl)nc3ccccc32)cc1 | ? | -32% | · | ? | -8% | ·
COc1ccc(C2/C=C\CN(S(=O)(=O)c3ccc(-c4ccccc4)cc3)CC(=O)N2Cc2ccc(F)cc2)cc1 (centres undefined) | 4.7µM* | -17% | -9% | 12µM* | -2% | -19%
C[n+]1cn(/N=C/c2ccccc2)c2ccccc21 | 13µM* | -8% | -1% | ? | -5% | -1%
CCc1ccc(NC(=O)C(C)OC(=O)c2c(C)nn(Cc3ccccc3)c2Cl)cc1 (centres undefined) | ? | -8% | -3% | 11% | -7% | 11µM*
Cc1ccc(CNC(=O)c2cc3c(=O)n(C)c4ccccc4c3n2C)o1 | 9.3µM* | -6% | -8% | · | ? | -23%
CCN(C(=O)Cc1c(C(=O)O)[nH]c2ccccc12)c1cc(OC)ccc1OC | 7.4µM* | -31% | 4% | ? | ? | 15%
COc1ccc(-c2noc(-c3ccc(NC(C)c4ccccc4)c([N+](=O)[O-])c3)n2)cc1OC (centres undefined) | · | · | · | · | 10% | ·
Cc1ccc2c(Sc3ccc(Cl)cc3)c(C(=O)NCCC(C)C)[nH]c2c1 | · | · | · | · | 0% | ·
COc1ccc(OCCCC(=O)Nc2cc(S(=O)(=O)N3CCCCC3)ccc2C)cc1 | ? | 1% | -10% | ? | 1% | ?
Nc1nonc1-n1nnc(C(=O)N/N=C/c2ccc3c(c2)OCO3)c1-c1ccccc1 | ? | -22% | -5% | ? | -11% | ?
COC(=O)[C@H](CCSC)NC(=O)Cn1cc(C)c(=O)[nH]c1=O | · | · | 10% | · | · | 0.5µM*
O=C(CCCO)NNc1c2ccccc2nc2ccccc12 | 1.3µM* | 0% | 11% | 1.5µM* | -9% | 1µM*
COCC(=O)N(Cc1cc2cc(C)ccc2[nH]c1=O)c1cccc(C)c1C | 318% | 33% | 0% | -21% | -4% | -7%
C(=N/n1c2ccccc2c2ccccc21)/c1ccco1 | · | -37% | ? | 22% | -1% | 8.9µM*
O=c1[nH]cnc2c1ccn2C1OC(CO)C(O)C1O (centres undefined) | · | · | -5% | · | · | 1.1µM*
CCN(Cc1ccccc1)C(=O)C1CCN(S(=O)(=O)c2ccc3c(c2)CCCN3C(C)=O)CC1 | · | · | · | · | 6% | ·
CC(C)C[C@@]12C(=O)N(c3cccc(Cl)c3)C(=O)N1[C@H](c1ccc(Br)cc1)[C@@H]1C(=O)N(C(C)(C)C)C(=O)[C@@H]12 | 4.1µM* | -7% | -1% | 3.7µM* | -15% | 15%

Screening data as filed in PubChem.
